Measured values: PubChem BioAssay (Tox21)
Results filed as inconclusive are left out. Active and inactive are the calls of the source. The call rests on the fitted dose curve; in most records, active means well fitted activation curve with a large enough effect in the signal ratio in the repeat runs (not every such curve was filed as active); inconclusive means weak or mixed curves, or effect the other way; inactive means flat fitted curve, though single readings scatter; the % refers to the signal ratio.

molecular target: Estrogen receptor beta (Homo sapiens) (UniProt Q92731); assay: qHTS assay to identify small molecule agonists of the estrogen receptor beta (ER-beta) signaling pathway (AID 1259377); details: ER-beta-UAS-bla HEK293T, beta-lactamase FRET ratio, 16 h; series mostly up to 92.4 µM; activation: at the top concentration
Sequence (Q92731 whole entry, looked up): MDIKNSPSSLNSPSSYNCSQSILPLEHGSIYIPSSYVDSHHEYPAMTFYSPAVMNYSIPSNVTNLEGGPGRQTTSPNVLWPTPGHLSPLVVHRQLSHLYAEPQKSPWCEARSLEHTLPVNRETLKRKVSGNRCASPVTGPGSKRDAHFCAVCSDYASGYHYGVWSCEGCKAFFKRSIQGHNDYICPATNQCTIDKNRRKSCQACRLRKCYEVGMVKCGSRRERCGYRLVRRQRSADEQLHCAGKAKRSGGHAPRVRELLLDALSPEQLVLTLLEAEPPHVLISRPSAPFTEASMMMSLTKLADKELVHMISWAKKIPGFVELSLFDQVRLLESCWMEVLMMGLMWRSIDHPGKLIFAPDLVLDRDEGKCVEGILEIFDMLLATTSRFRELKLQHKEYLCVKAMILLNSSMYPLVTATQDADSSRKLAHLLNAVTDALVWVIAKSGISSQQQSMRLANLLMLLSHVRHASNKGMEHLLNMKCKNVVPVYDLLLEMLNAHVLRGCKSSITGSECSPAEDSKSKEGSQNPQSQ
Excerpt: U.S. Tox21 Program National Center for Advancing Translational Sciences [NCATS] NIH Chemical Genomics Center [NCGC] U.S. Environmental Protection Agency [EPA] National Institutes of Environmental Health Sciences [NIEHS] National Toxicology Program [NTP] U.S. Food and Drug Administration [FDA] Tox21 Assay Overview: Estrogen receptor (ER), a nuclear hormone receptor, plays an important role in development, metabolic homeostasis and reproduction. Two subtypes of ER, ER-alpha and ER-beta, have similar expression patterns with some uniqueness in both types. Endocrine disrupting chemicals (EDCs) and their interactions with steroid hormone receptors like ER causes disruption of normal endocrine function. To identify the compounds that activate ER signaling, an ER beta-UAS-bla GripTite cell line (Life technologies, Madison, WI, USA) containing a beta-lactamase reporter gene under the control of an Upstream Activator Sequence (UAS) was used to screen Tox21 10K compound library.
Tox21 Assay Protocol Summary: ER-beta-UAS-bla HEK293T cells were dispensed at 2,000 cells/5 uL of assay medium containing 2% charcoal stripped FBS per well into black wall/clear-bottom 1536-well plates using a Multidrop Combi (ThermoFisher Scientific, Waltham, MA) dispenser. After the assay plates were incubated at a 37C and 5% CO2 for 6 hr, 23 nL of compounds dissolved in DMSO, positive controls or DMSO only was transferred to the assay plate by a Pintool station (Kalypsys, San Diego, CA). The plates were incubated at 37C and 5% CO2 for 16 hr. Then 1 uL of LiveBLAzerTM B/G FRET substrate was added using a BioRAPTR FRD (Flying Reagent Dispenser, Aurora Discovery, San Diego, CA). After the plates were incubated at room temperature for 2 hours, fluorescence intensity was measured by an Envision plate reader (PerkinElmer, Shelton, CT).
On the % scale 0 is the no-effect control and ±100 the full control effect.

Row | Structure (SMILES) | activation
1 | CCO | -4.13% (inactive)
2 | COC(=O)c1ccccc1C(=O)O | -1.39% (inactive)
3 | CCCCCCCCCCCCCCC(=O)NC(CO)CCCCCCCCCCCCCC (stereo not given) | -0.16% (inactive)
4 | CC/C=C\CCOC(=O)c1ccccc1O | -1% (inactive)
5 | OC1(c2ccc(Cl)cc2)CCNCC1 | -0.952% [at 42.5 µM] (inactive)
6 | CC(CO)(CO)CO | -1% (inactive)
7 | Cc1c(C(=O)c2c[nH]n(C)c2=O)ccc(S(C)(=O)=O)c1C1=NOCC1 | 1.9% [at 42.5 µM] (inactive)
8 | CCCC(=O)OC/C=C(\C)CCC=C(C)C | 4.54% (inactive)
9 | CCCCCCCCCCCCCCCCCCOCCO | -0.0155% [at 19 µM] (inactive)
10 | CC1(C)[C@H]2CC[C@](C)(C2)[C@H]1O | -0.826% (inactive)
11 | CC(=O)OCC(=O)Nc1cc(C#N)cc(NC(=O)COC(C)=O)c1Cl | -0.852% [at 42.5 µM] (inactive)
12 | COP(=O)(O)OP(=O)(O)OC | 7.9% (inactive)
13 | CCOc1ccccc1OCC1CNCCO1 (stereo not given) | 2.15% [at 42.5 µM] (inactive)
14 | C=CCOC(=O)CCCCCC | -0.397% (inactive)
15 | CC(C)OC(=O)CCC(=O)OC(C)C | -2.26% (inactive)
16 | COc1cc(OC)nc(O[C@H](C(=O)O)C(OC)(c2ccccc2)c2ccccc2)n1 | 0.451% [at 42.5 µM] (inactive)
17 | CN(C)CCN(C)CCO | -0.337% (inactive)
18 | O=C(O)CSCC(=O)NC1CCSC1=O (stereo not given) | -0.256% [at 42.5 µM] (inactive)
19 | CO/N=C(/C(=O)N[C@@H]1C(=O)N2C(C(=O)[O-])=C(C[n+]3ccn4ncccc43)CS[C@H]12)c1nsc(N)n1 | 0.092% [at 42.5 µM] (inactive)
20 | CCn1cc(C(=O)O)c(=O)c2cnc(N3CCCC3)nc21 | 4.52% [at 8.39 µM] (inactive)

Row | Structure (SMILES) | activation
21 | CCCCCCCCCCCCCCCCCC#N | -2.72% (inactive)
22 | Cc1ccc(N)cc1S(=O)(=O)O | 8.3% (inactive)
23 | CC1(C)Oc2ccc(C#N)cc2[C@@H](N2CCCC2=O)[C@@H]1O | 1.7% [at 42.5 µM] (inactive)
24 | CN1C[C@@H]2C[C@H]1CN2c1cc2c(cc1F)c(=O)c(C(=O)O)cn2C1CC1 | 1.21% [at 19 µM] (inactive)
25 | CCCCOCCOC(=O)COc1ccc(Cl)cc1Cl | 11.3% (inactive)
26 | CC(=O)OC1CCCCC1C(C)(C)C (stereo not given) | 2.92% (inactive)
27 | O=NN(CCCl)C(=O)NC1CCCCC1 | 5.61% [at 42.5 µM] (inactive)
28 | CCCc1ccc(O)cc1 | 6.34% (inactive)
29 | C=C(C)c1cccc(C(C)(C)N=C=O)c1 | -1.35% (inactive)
30 | C[C@H]1[C@@H](c2ccccc2)NC(=O)N1C | -0.673% (inactive)
31 | NCc1ccc(S(N)(=O)=O)cc1 | -0.15% [at 42.5 µM] (inactive)
32 | CCC/C=C(\C=O)CC | 0.0598% (inactive)
33 | C=C(C)C1CC=C(C)C(=O)C1 (stereo not given) | -1.3% (inactive)
34 | CCC[C@@H]1C[C@@H](C(=O)N[C@@H]([C@H]2O[C@H](SC)[C@H](O)[C@@H](O)[C@H]2O)[C@@H](C)O)N(C)C1 | -1.42% [at 42.5 µM] (inactive)
35 | Cc1ccnc(N)c1 | 0.621% (inactive)
36 | CN(C)CCOC(=O)C(c1ccccc1)C1(O)CCCC1 (stereo not given) | -2.88% [at 42.5 µM] (inactive)
37 | C=CCCCCCCCCC(=O)OCCCC | -1.8% (inactive)
38 | CC(S)C(C)S (stereo not given) | 4.7% (inactive)
39 | COS(=O)(=O)O | 1.71% (inactive)
40 | Cn1c(=O)c2[nH]c(Br)nc2n(C)c1=O | 8.88% [at 42.5 µM] (inactive)
